Active and inactive are the calls of the source.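 How the source made its calls, unless noted: active means fluorescence slope after compound addition differing from the mean of all screened samples at 99.7% confidence, in either direction; inactive means the rest.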

The record followed here is PubChem BioAssay.

Assay [1] in a line: inhibitors of TNFa-induced NFkB p65 translocation, primary screen, imaging, HUVEC, MLSMR starter and 10KST1 sets (AID 438;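 active means inhibition above 20% together with a positive visual image hit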;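 further: compound added about 3h40 before a 20 min TNFalpha stimulation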;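 on inhibition: signal is the nuclear over cytoplasmic p65 intensity ratio per well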). Particulars: HUVEC TNFa-induced p65 nuclear translocation; cell count: measured here: nuclei count (cytotoxicity indicator), at 2.08 µM; inhibition: at 2 µM, stronger effect = higher value, 0% TNFa-plus-vehicle, 100% no-TNFa wells.
Assay [2] is described as follows: inhibitors of mutant huntingtin aggregation, primary screen, imaging, exon1htt(103Q)mCFP cells, high-content imaging (AID 483;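 active means visual image review flags a hit and inhibition of aggregation exceeds 20%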;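 further: compound exposure lasted 3 days before fixation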;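 on nuclei count: percent of the per-plate median nuclei count of sample wells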). Particulars: exon1htt(103Q)mCFP cell line, aggregate imaging, at 2 µM; inhibition of aggregation: stronger effect = higher value; nuclei count: measured here: cell count, toxicity.
Assay [3] can be described thus: inhibitors of E-selectin induction by TNFa, primary screen, imaging, HUVEC, immunofluorescence, MLSMR starter and 10KST1 sets (AID 487;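 active means visually confirmed hit in the image check and inhibition above 20%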;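 on inhibition: signal is fraction of cell area covered by stained E-selectin grains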;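 on nuclei count: 100% = median nuclei count of all wells on the same plate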). To be noted: HUVEC TNFalpha-induced E-selectin immunofluorescence imaging, at 2 µM; inhibition: stronger effect = higher value; nuclei count: measured here: cell number, toxicity.
Assay [4] addresses Voltage-gated potassium channel subunit beta-2 (Rattus norvegicus) (UniProt P62483). Nature of the assay: KvBeta enzyme negative modulators, primary screen, biochemical, NADPH fluorescence (AID 622;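 active means fluorescence slope higher than the sample average by over 3 SD, cut at about -0.22 in these data, passing the limit was not always enough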;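 further: slope of raw intensity against log time taken from 70 to 1610 s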). Particulars: recombinant KvBeta, 4-cyanobenzaldehyde reduction, at 10 µM, stronger effect = higher value.
Assay [5] shares this target. Kind of assay: KvBeta positive modulators, primary screen, biochemical, NADPH fluorescence (AID 623;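 active means NADPH fluorescence slope more negative than the mean of all samples by about 3 SD, 99.7% confidence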;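 further: fluorescence intensity change per second fitted from 20 to 320 s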). Particulars: Recombinant KvBeta, NADPH fluorescence decrease slope, 10 min; at 10 µM; stronger effect = lower value.
Assay [6] addresses Alpha-2C adrenergic receptor (Homo sapiens) (UniProt P18825). Nature of the assay: modulators of alpha2C/GIRK thallium flux, primary screen, cell-based, HEK293 alpha2C/GIRK1/2 (AID 624).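 Further: slope of fluorescence ratio to pre-addition baseline per second over 15 to 24 s.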 Particulars: thallium flux BTC fluorescence, at 10 µM, actives lie on both sides.
Assay [7] is described as follows: inhibitors of Sendai virus-induced IRF3 signaling, primary screen, TLR/RLR signaling modifier project, cell-based, Sendai virus stimulus, luciferase, 10K MLSCN set (AID 602276;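 active means inhibition at or above 50% at 10 µM; inactive means inhibition below 50%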;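 further: firefly luciferase from ISG56 promoter only with Renilla not read in this screen; 0% = Sendai virus plus DMSO and 100% = medium plus DMSO without virus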). To be noted: HEK293 RL24 IRF3 luciferase reporter, at 10 µM, stronger effect = higher value. In general terms: A reporter such as luciferase makes a cellular process visible.
Assay [8] is described as follows: inhibitors of poly I:C-induced TLR3 signaling, primary screen, cell-based, poly I:C stimulus, luciferase, 10K MLSCN set (AID 602277;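 active means inhibition of the reporter signal at or above 50%; inactive means inhibition below 50%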). Particulars: HEK293-TLR3 RL24 IRF3 luciferase reporter, at 10 µM, stronger effect = higher value.

Chain of Voltage-gated potassium channel subunit beta-2 (Rattus norvegicus) (P62483 whole entry, looked up): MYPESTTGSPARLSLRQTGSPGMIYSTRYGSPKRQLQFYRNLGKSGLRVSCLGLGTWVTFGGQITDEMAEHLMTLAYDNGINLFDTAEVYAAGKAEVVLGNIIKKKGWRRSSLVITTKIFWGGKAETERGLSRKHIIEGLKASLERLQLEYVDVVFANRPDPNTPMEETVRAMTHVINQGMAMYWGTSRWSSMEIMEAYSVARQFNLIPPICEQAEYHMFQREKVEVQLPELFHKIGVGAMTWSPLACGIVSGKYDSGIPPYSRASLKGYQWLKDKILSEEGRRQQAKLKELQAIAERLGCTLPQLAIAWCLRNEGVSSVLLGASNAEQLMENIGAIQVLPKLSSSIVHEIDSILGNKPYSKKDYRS
Chain of Alpha-2C adrenergic receptor (Homo sapiens) (P18825 whole entry, looked up): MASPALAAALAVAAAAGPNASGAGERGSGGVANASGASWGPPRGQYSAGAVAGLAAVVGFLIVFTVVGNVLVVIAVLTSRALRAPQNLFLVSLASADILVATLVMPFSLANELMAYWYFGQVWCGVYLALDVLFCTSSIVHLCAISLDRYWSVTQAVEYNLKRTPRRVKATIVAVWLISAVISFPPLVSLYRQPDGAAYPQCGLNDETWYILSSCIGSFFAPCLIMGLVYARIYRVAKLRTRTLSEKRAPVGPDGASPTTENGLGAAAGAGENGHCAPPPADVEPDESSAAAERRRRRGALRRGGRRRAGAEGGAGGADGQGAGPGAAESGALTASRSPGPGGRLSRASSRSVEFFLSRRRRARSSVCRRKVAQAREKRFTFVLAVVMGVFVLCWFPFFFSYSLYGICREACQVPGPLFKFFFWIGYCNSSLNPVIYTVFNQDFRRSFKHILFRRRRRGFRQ

What is called inhibition is the relative decrease from the control value, in per cent. As to `CC(NC(=O)c1cn(C)c2ccc(S(=O)(=O)N3CCCC3)cc2c1=O)c1ccc2c(c1)OCCO2` (stereo not drawn), the cell count in assay [1] was 766. The inhibition was 0% (inactive) in assay [1], 3.8% (inactive) in assay [3], -4.57% (inactive) in assay [7] and 17% (inactive) in assay [8]. Further, the inhibition of aggregation in assay [2] is 5.6% (inactive). In addition, the nuclei count in assay [2] amounted to 98.3%; in assay [3], 103%. The fluorescence slope in assay [4] is -0.483 (inactive). Further, in assay [5], the NADPH fluorescence slope is -0.000101 (inactive). In assay [6], the slope is 0.00703 (inactive).
For the compound `Cc1c(C(=O)NCc2cccnc2)oc2ccc(S(=O)(=O)N3CCCCC3)cc12`, in assay [1], the cell count came out at 614. For the same compound, the inhibition was -17% (inactive) in assay [1], -47.2% (inactive) in assay [3], 19.5% (inactive) in assay [7] and 21.4% (inactive) in assay [8]. Further, the inhibition of aggregation in assay [2] was 37.3% (active). Further, the nuclei count in assay [2] is 117%; in assay [3] it was 107%. Further, the fluorescence slope in assay [4] is -0.448 (inactive). For the same compound, in assay [5], the NADPH fluorescence slope was -0.000103 (inactive). In addition, in assay [6], the slope was 0.00545 (inactive).
With `CCn1c(=O)cc(OCC(=O)Nc2nc(C)cs2)c2ccccc21`, the cell count in assay [1] was 809. The inhibition in assay [1] is -1.7% (inactive); in assay [3] it was -54.6% (inactive); in assay [7], 7.74% (inactive); in assay [8] it was 32.8% (inactive). In addition, the inhibition of aggregation in assay [2] is -24.7% (inactive). The values for the nuclei count in assay [2] and in assay [3] were 90.4% and 125%, respectively. In addition, the fluorescence slope in assay [4] was -0.525 (inactive). The NADPH fluorescence slope in assay [5] is -3.4e-05 (inactive). For the same compound, the slope in assay [6] was 0.00615 (inactive).
Regarding `COc1ccc(N2CCN(CCCNC(=O)C3(S(=O)(=O)c4ccc(Cl)cc4)CC3)CC2)cc1`, the cell count in assay [1] amounted to 447. Moreover, the inhibition in assay [1] is -6.2% (inactive); in assay [3], -86% (inactive); in assay [7], -9.9% (inactive); in assay [8], -1.93% (inactive). Further, in assay [2], the inhibition of aggregation is 8.8% (inactive). For the same compound, the nuclei count in assay [2] amounted to 101%; in assay [3] it was 115%. Also, the fluorescence slope in assay [4] was -0.565 (inactive). Besides, in assay [5], the NADPH fluorescence slope is 1.2e-05 (inactive). Further, in assay [6], the slope is 0.00533 (inactive).
In the case of `Cc1ccc(-c2noc(COc3ccccc3C)n2)cc1`, the cell count in assay [1] was 607. The inhibition was -7.8% (inactive) in assay [1], 35.1% (inactive) in assay [3], -24.5% (inactive) in assay [7] and -88.2% (inactive) in assay [8]. The inhibition of aggregation in assay [2] is 12.3% (inactive). The results for the nuclei count in assay [2] and in assay [3] were 110% and 129%, respectively. Further, the fluorescence slope in assay [4] is -0.484 (inactive). In assay [5], the NADPH fluorescence slope was 1.6e-05 (inactive). For the same compound, the slope in assay [6] is 0.0049 (inactive).
With `O=C(CN(C(=O)CCNC(=O)c1ccco1)c1ccccc1)NC1CCCC1`, the cell count in assay [1] is 311. The inhibition in assay [1] is -7.8% (inactive); in assay [3] it was -61.7% (inactive); in assay [7] it was -10.7% (inactive); in assay [8] it was -6.31% (inactive). The inhibition of aggregation in assay [2] was 27.1% (inactive). The nuclei count is 93.4% in assay [2] and 113% in assay [3]. For the same compound, the fluorescence slope in assay [4] was -0.542 (inactive). Further, the NADPH fluorescence slope in assay [5] is 2.6e-05 (inactive). For the same compound, the slope in assay [6] is 0.00484 (inactive).
Regarding `O=C(CSc1nnc(-c2ccccc2F)o1)OCc1ccccc1`, in assay [1], the cell count is 323. Also, the inhibition was 8.7% (inactive) in assay [1], -69.6% (inactive) in assay [3], 4.91% (inactive) in assay [7] and 34.1% (inactive) in assay [8]. Also, the inhibition of aggregation in assay [2] was -1.8% (inactive). Besides, the figures for the nuclei count in assay [2] and in assay [3] were 89.1% and 99.9%, respectively. Further, the fluorescence slope in assay [4] is -0.428 (inactive). Further, the NADPH fluorescence slope in assay [5] is 1.9e-05 (inactive). Moreover, the slope in assay [6] is 0.00527 (inactive).
Regarding `CCOC(=O)Nc1nnc(-c2ccccc2OC)s1`, the cell count in assay [1] was 613. The inhibition in assay [1] was -2.7% (inactive); in assay [3] it was 10.1% (inactive); in assay [7] it was -20.9% (inactive); in assay [8], -24.1% (inactive). Moreover, the inhibition of aggregation in assay [2] is -8.8% (inactive). For the same compound, the nuclei count in assay [2] was 108%; in assay [3] it was 102%. For the same compound, the fluorescence slope in assay [4] was -0.514 (inactive). Besides, the NADPH fluorescence slope in assay [5] is 1.1e-05 (inactive). The slope in assay [6] was 0.00542 (inactive).
